According to the supplement of paper PMC11732987, “Enantioselective OTUD7B fragment discovery through chemoproteomics screening and high-throughput optimisation” (Communications Chemistry, 2025):

What was measured:
Assay in all cases: log2 ratio of Biotin-Ahx-Ub-VS probe labelling (fragment/DMSO); higher = less target engagement (more negative = stronger competition), active = hit call of the paper (q ≤ 0.05, log2 ratio ≤ -1)
Conditions in all cases: compound concentration: 200 uM; treatment time: 3 h
[1] = target: USP34 (UniProt Q70CQ2)
Chain of USP34 (Q70CQ2 whole entry, the tested form may be a part): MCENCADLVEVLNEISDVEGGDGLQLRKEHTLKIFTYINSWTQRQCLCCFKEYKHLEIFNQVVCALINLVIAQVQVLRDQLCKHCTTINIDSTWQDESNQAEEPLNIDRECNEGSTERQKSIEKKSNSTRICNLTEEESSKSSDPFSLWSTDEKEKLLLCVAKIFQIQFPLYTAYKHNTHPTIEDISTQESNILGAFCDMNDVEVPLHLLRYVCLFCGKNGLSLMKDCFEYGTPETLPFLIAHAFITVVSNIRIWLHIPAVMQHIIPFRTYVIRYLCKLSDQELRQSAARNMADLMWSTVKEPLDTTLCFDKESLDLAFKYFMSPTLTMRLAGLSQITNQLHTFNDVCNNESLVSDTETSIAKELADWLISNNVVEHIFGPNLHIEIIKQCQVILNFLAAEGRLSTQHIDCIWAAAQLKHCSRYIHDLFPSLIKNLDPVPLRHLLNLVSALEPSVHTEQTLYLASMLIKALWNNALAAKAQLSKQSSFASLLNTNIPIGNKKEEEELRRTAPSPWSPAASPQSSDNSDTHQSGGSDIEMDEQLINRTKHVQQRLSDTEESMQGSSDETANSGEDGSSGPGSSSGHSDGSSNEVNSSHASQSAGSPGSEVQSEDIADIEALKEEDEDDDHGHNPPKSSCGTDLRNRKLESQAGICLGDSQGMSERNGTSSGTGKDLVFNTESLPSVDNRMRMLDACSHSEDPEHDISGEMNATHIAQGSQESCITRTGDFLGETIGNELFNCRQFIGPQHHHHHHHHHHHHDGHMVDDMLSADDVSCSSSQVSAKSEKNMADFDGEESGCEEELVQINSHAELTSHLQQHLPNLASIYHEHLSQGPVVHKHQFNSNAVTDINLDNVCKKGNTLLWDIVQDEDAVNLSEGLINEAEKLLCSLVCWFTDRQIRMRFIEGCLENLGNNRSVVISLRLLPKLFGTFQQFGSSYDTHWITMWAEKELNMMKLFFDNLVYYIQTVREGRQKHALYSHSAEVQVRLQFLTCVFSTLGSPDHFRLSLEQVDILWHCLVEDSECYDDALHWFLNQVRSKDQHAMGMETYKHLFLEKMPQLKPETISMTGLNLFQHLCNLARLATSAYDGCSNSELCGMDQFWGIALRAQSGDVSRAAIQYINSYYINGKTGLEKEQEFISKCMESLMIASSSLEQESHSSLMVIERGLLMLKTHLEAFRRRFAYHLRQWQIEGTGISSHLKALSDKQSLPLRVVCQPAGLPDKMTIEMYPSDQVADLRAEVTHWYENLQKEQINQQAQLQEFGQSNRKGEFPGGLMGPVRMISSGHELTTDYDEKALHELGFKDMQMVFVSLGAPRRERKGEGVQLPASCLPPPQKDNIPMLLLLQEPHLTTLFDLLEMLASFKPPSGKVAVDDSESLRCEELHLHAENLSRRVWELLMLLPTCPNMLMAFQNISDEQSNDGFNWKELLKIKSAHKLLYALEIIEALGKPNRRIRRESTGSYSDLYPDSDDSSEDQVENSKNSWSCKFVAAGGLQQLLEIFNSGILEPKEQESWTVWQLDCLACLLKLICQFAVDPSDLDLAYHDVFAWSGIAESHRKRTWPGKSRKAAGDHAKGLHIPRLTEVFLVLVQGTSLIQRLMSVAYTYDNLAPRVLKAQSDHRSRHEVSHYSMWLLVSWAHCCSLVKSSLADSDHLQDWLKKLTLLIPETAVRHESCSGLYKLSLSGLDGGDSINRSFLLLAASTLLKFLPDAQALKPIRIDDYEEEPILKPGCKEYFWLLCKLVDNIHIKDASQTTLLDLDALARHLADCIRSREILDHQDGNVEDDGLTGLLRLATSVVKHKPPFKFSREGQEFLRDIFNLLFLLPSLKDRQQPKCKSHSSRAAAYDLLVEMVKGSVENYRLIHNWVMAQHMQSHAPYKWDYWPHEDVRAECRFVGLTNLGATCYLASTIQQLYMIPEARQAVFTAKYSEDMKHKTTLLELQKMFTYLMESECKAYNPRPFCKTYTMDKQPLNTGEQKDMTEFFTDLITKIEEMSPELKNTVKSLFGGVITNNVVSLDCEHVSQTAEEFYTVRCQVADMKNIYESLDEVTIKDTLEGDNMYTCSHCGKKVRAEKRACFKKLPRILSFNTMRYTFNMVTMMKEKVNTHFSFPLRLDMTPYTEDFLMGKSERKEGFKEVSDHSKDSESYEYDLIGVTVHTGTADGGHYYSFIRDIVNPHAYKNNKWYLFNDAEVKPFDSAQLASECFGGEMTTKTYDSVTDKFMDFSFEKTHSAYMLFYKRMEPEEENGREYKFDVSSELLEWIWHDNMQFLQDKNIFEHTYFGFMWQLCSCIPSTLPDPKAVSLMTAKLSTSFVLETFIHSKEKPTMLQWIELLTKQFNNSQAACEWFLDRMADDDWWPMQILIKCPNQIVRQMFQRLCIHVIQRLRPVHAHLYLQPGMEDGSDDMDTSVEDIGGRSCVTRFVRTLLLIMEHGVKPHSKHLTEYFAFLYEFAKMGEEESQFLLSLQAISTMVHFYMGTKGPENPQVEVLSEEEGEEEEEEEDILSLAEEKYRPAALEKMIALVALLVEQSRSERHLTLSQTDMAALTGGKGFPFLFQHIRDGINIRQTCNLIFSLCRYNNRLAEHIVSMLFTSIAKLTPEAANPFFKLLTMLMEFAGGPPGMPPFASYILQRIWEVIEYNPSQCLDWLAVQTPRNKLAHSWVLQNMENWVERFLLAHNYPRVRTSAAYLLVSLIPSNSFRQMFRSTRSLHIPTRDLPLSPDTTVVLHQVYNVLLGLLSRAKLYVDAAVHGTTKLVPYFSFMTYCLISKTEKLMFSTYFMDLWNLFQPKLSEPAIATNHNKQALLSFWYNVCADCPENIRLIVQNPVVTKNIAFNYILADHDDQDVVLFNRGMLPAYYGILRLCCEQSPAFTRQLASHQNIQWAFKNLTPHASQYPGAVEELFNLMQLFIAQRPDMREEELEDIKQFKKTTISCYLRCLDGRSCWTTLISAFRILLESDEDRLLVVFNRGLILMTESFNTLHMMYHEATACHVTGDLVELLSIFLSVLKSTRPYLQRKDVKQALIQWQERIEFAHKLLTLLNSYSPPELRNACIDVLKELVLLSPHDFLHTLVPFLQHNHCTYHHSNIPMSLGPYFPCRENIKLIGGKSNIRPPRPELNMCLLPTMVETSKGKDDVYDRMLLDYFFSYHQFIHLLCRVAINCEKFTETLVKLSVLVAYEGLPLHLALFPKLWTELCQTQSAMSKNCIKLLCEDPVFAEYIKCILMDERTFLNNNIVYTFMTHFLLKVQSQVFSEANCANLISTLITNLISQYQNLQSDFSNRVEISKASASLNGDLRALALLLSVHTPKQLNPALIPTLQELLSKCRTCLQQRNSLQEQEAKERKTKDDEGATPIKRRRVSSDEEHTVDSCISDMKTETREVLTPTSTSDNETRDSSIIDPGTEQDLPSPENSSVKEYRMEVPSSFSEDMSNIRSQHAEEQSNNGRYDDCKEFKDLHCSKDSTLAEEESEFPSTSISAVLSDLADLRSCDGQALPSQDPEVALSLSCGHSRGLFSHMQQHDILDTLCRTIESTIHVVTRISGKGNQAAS
Procedure, shortened: (§1)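 The table lists average log2 ratios of fragment over vehicle, from an unpaired t-test on global-median-normalised Spectronaut label-free quantities. Proteins with ≥2 unique peptides were used. Samples were HEK293T lysate (495 µg) treated in triplicate with fragment at 200 µM or vehicle for 3 h, then with Biotin-Ahx-Ub-VS (0.5 µM final) for 1 h, with labelled DUBs NeutrAvidin-enriched and run by diaPASEF LC-MS/MS.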

[2] = target: T1, USP36 (UniProt Q9P275)
T1 sequence (whole entry): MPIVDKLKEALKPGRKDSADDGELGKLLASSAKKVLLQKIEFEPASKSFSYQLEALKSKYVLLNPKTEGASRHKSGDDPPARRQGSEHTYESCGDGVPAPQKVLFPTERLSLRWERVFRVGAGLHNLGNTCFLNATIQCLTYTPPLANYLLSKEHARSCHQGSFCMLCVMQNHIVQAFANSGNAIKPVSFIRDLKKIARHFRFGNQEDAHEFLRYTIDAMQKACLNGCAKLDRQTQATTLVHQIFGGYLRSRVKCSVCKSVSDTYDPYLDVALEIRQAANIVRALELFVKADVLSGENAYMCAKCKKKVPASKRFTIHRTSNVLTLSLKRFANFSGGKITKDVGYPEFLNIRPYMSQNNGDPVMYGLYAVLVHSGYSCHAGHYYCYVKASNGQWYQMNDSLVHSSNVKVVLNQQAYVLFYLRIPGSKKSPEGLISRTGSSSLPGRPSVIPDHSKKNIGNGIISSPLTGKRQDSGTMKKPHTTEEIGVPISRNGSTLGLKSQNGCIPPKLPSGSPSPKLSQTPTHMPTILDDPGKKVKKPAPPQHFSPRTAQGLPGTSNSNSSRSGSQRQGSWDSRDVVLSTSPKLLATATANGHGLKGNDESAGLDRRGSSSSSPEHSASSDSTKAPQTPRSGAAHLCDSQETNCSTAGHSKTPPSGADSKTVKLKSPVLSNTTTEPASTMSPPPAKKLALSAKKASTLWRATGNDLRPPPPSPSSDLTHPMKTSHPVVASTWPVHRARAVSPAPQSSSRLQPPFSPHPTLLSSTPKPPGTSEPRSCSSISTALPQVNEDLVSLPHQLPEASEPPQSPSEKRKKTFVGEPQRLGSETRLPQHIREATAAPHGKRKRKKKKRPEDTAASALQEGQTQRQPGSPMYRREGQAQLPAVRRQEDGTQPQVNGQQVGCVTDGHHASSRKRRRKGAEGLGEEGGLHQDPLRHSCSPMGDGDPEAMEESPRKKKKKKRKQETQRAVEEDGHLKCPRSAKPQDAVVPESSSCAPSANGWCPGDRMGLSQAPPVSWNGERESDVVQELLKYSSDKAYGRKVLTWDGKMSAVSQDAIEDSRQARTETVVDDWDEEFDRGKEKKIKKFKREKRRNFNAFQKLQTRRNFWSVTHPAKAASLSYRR
Procedure, shortened: as §1

[3] = target: T2, USP38 (UniProt Q8NB14)
T2 sequence (whole entry): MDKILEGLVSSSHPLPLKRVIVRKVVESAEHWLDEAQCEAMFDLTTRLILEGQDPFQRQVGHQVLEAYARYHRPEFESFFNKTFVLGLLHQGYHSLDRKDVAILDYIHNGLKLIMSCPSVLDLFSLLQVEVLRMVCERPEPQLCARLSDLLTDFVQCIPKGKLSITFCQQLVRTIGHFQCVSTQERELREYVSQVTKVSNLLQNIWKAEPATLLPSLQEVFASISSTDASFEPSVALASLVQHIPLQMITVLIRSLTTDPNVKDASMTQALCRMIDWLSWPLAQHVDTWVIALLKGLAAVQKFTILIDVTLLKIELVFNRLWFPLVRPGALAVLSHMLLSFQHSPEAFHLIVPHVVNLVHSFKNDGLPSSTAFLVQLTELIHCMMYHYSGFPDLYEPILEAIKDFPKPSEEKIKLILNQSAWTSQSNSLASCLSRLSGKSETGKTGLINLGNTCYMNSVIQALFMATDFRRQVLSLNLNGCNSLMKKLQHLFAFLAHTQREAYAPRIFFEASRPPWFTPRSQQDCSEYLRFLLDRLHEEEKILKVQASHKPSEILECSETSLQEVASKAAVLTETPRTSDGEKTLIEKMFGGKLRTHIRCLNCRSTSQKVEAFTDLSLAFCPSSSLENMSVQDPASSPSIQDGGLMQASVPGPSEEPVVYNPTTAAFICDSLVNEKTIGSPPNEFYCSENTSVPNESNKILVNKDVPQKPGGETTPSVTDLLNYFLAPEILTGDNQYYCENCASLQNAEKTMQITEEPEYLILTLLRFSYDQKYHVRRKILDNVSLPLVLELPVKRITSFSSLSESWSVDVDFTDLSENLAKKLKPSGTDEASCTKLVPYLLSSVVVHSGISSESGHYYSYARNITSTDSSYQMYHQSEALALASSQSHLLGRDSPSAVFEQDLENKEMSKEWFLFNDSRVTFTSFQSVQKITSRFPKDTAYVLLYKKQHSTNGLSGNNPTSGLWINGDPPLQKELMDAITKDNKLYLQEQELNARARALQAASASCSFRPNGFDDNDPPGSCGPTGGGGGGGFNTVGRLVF
Procedure, shortened: as §1

[4] = target: T3, USP39 (UniProt Q53GS9)
T3 sequence (whole entry): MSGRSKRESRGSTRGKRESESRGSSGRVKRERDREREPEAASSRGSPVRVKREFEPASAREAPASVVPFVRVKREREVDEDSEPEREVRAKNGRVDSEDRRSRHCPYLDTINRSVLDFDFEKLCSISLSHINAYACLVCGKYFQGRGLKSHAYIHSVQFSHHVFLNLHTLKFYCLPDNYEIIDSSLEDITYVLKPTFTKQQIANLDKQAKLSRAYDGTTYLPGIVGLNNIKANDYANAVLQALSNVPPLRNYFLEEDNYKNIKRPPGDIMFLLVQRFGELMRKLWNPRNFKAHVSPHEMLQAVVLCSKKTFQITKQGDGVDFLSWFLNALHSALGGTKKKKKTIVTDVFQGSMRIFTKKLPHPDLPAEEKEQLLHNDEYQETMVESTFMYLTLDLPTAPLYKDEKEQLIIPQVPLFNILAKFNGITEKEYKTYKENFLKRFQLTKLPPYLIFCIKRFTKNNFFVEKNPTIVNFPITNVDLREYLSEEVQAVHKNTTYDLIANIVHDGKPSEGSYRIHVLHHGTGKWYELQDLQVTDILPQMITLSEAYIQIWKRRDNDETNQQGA
Procedure, shortened: as §1

[5] = target: T4, USP4 (UniProt Q13107)
T4 sequence (whole entry): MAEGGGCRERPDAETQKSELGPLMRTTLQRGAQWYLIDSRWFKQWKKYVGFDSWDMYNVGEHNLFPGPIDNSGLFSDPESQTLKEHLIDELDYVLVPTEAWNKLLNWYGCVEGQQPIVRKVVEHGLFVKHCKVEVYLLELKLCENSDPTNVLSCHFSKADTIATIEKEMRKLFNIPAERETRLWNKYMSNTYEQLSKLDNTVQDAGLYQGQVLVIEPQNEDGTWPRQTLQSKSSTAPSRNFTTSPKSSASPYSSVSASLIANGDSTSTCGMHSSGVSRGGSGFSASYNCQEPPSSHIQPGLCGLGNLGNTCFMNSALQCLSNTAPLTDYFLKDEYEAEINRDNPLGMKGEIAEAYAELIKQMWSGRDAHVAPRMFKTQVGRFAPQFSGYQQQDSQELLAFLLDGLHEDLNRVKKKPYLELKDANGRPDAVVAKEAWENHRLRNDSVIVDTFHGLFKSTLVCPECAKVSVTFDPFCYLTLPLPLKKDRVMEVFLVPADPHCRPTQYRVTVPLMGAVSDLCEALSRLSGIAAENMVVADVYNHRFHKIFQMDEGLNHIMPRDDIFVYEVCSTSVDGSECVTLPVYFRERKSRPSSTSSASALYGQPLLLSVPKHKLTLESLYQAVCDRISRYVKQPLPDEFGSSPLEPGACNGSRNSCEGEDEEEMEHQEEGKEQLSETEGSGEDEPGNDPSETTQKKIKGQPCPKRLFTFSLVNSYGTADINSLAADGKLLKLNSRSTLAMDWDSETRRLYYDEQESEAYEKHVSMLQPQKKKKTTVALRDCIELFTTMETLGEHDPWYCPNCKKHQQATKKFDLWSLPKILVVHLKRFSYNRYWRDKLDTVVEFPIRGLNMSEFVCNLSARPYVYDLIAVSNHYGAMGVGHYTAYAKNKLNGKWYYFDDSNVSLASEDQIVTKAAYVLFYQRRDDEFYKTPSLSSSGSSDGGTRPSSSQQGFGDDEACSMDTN
Procedure, shortened: as §1

Measured: log2 ratio of Biotin-Ahx-Ub-VS probe labelling

N#Cc1ccc(CNC(=O)CCl)cc1
inactive: [1] -0.0142 | [2] 0.0698 | [3] -0.0952 | [4] 0.191 | [5] -0.0634
